Screening data (PubChem)
DPM-DC inhibit: blocks S. pneumoniae diphosphomevalonate decarboxylase | purified DPM-DC, PK/LDH coupled NADH fluorescence | calls only at 10 µM | 0.49% of 65,000 active | AID 556;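 active = the 320 compounds with the highest percent inhibition in the single-dose primary screen, excluding strongly autofluorescent ones, cut at about 32% in these data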;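 also: kinetic rate of NADH fluorescence loss reporting ADP formed by the decarboxylase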
A340 absorber: compound absorbs light at 340 nm; fold change at 10 µM; AID 708; compound absorbance at 340 nm, fold over control; 65,000 tested, under 10 active;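 active = at 10 µM dose, initial 340 nm absorbance at least 2 fold that of control wells; inactive = change under 2 fold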;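 also: initial absorbance extrapolated from kinetic A340 decline of NADH oxidation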
Spn MK inh: blocks S. pneumoniae mevalonate kinase; purified MK, PK/LDH-coupled NADH absorbance 340 nm; inhibition, % at 10 µM; 0.48% of 65,000 active;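 active = ranked among the strongest by inhibition in the single 10 µM screen, a fixed top-ranked set picked for dose follow-up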
NADH coupling: blocks coupling enzymes of NAD/NADH assays | coupled PK/LDH NADH assays, four targets | IC50, µM (titrated, usually from 10 µM) | 0.02% of 65,000 active;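 active = single-dose screening hits from any of four coupled enzyme assays that gave an IC50 when retested across doses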;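 also: the DPM-DC format reads NADH fluorescence rather than 340 nm absorbance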
PMK inhibit: blocks S. pneumoniae phosphomevalonate kinase | inhibition, % at 10 µM | 0.49% of 65,000 active | purified PMK, PK/LDH-coupled NADH absorbance 340 nm;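 active = top-ranked compounds by inhibition in the single 10 µM screen, taking a fixed number of the strongest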
Fluor 339 460: intrinsic fluorescence of library compounds, ex339/em460 – biochemical, MLSMR library, data from DPM-DC assay, artefact control, profiling panel | fluorescence fold increase at 10 µM | compound autofluorescence, ex339/em460 nm, NADH buffer; hits give high values; 1 = no-compound wells, NADH background | 5.5% of 65,000 active;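 active = at 10 µM, mean starting fluorescence two-fold or more over control wells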;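 also: signal is the first read of a kinetic run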
Each line names hits and unclear results; the compound was inactive in the other large screens. Sampled rows, rich in hits. Any-hit rate of the full collection: about 6.3%.

COc1ccc(CCn2c(N)c(S(=O)(=O)c3cccs3)c3nc4ccccc4nc32)cc1OC	DPM-DC inhibit active
COc1ccc2c(c1)C(=O)N(c1ccccc1OC)C(=O)C2(C)C	none
Nc1c(S(=O)(=O)c2cccs2)c2nc3ccccc3nc2n1CC1CCCO1 (configuration not stated)	Fluor 339 460 3 (not shown: DPM-DC inhibit)
CCOC(=O)c1[nH]c(C)c(CN(Cc2ccco2)C(=O)C(F)(F)F)c1C	none
CCN1C=C(C(=O)OC)C(c2cccc(C)c2)C(C(=O)OC)=C1	Fluor 339 460 2.2 (not shown: DPM-DC inhibit)
CCOc1ccccc1Oc1coc2cc(OC(=O)c3ccco3)ccc2c1=O	none
O=C(Nc1cccc(NC(=O)c2ccc(Br)o2)n1)c1ccc(Br)o1	none
Cc1csc(C(C#N)C(=O)c2ccc(S(=O)(=O)N3CCCC3)cc2)n1 (configuration not stated)	PMK inhibit 25
COc1cc(CNc2ccc(N3CCOCC3)c(C(=O)O)c2)ccc1OCC(N)=O	DPM-DC inhibit active, Fluor 339 460 2.3
Cn1c(-c2ccc(Br)o2)nc2ccccc21	none
CCCN(C(=O)c1cccs1)c1nnc(-c2ccncc2)s1	none
Cc1ccc(-n2nc3c(c2NC(=O)c2ccc(S(=O)(=O)N4CCOCC4)cc2)CSC3)c(C)c1	none
COc1ccc(NC(=O)c2cnc3ccccn3c2=O)cc1OC	none
COc1cccc(-c2nnc(NC(=O)c3ccc(S(=O)(=O)N4CC(C)OC(C)C4)cc3)o2)c1 (configuration not stated)	none
COc1c(F)c(F)c(C(=O)Nc2ccc(NC(=O)c3ccco3)cc2)c(F)c1F	none
Cc1ccccc1C1=NC(c2ccc(F)cc2F)ON1 (configuration not stated)	none
CC(=O)Nc1nc2c(c3c1c(=O)oc1ccccc13)CCCCC2	none
CCOc1ccc(-c2nnc(-c3cccs3)o2)cc1OCC	Fluor 339 460 3.7 (not shown: DPM-DC inhibit)
CCc1cc(=O)oc2cc(OC(C)=O)cc(OC(C)=O)c12	Fluor 339 460 2.4 (not shown: DPM-DC inhibit)
COc1ccc(CC(=O)N(Cc2cc3cc(OC)ccc3[nH]c2=O)C(C)C)cc1	Fluor 339 460 2.58
CCC(C)NC(=O)c1ccccc1C(=O)NC(C)CC (configuration not stated)	none
CCOC(=O)c1[nH]c2ccc(C)cc2c1NC(=O)CN1CCCCC1	none
O=C(O)CSc1nnc(CNc2cccc(C(F)(F)F)c2)n1Cc1ccco1	none
CC(=O)c1cccc(S(=O)(=O)N(Cc2cc3cc4c(cc3[nH]c2=O)OCCO4)CC2CCCO2)c1 (configuration not stated)	none
CCC(C)c1c(O)nc(SCC(=O)c2ccccc2)[nH]c1=O (configuration not stated)	none
COc1ccc(-c2cc(C(=O)OCC(=O)N3CCCC3)c3ccccc3n2)cc1	Fluor 339 460 2.9
NC(=O)C1CCN(C(=O)c2ccc(CS(=O)(=O)c3c(Cl)cccc3Cl)o2)CC1	none
COc1ccccc1Oc1coc2cc(O)ccc2c1=O	Fluor 339 460 4.76 (not shown: DPM-DC inhibit)
CCOC(=O)CCCSc1nc2sc(C)c(C)c2c(=O)[nH]1	none
CC(=O)c1cc2c(cc1NC(=O)c1cc(C)nn1-c1ccccc1)OCO2	Fluor 339 460 2.2 (not shown: DPM-DC inhibit)
Cc1cccc(N(C)C(=O)c2cc3cc4ccc(C)cc4nc3o2)c1	none
C=CCn1c(CCCNC(=O)CCC)nc2ccccc21	none
CCO/C=C1\C(=O)N(c2ccccc2)C(=O)c2ccccc21	Fluor 339 460 2.17 (not shown: DPM-DC inhibit)
CCOC(=O)c1c(-c2ccccc2)oc2ccc(O)c(CN3CCOCC3)c12	none
Cc1cc(OCc2nn[nH]n2)c2c(-c3ccccc3)cc(=O)oc2c1	Fluor 339 460 2
CC(=O)c1ccc(-c2nc3ccccc3n2C)o1	Fluor 339 460 2.96 (not shown: DPM-DC inhibit)
CCN1c2ccccc2-c2nc3ccccc3n2C1c1ccccn1 (configuration not stated)	Fluor 339 460 3.8 (not shown: DPM-DC inhibit)
CCOc1cc2[nH]c(=O)n(CC3CCC(C(=O)NC(C)CC)CC3)c(=O)c2cc1OCC (configuration not stated)	Fluor 339 460 2.7
